# Unmarked numbers belong to inactive results.
# Tests used:
# [1] = system: Schistosoma mansoni schistosomula (NMRI); experiment: phenotypic severity score (0-4); higher = more antischistosomal effect, active = 2 or more; settings: 10 µM
# [2] = system: Schistosoma mansoni schistosomula (Liberian); experiment: drug effect (1 - score/DMSO control score) (fraction); higher = more antischistosomal effect, active = 0.5 or more; extreme values may be limits of the assay; settings: 10 µM
# Outline: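 Drug effect was calculated by comparing the mean score of the test wells with the mean score of the DMSO wells, and any negative value was set to zero. Duplicate wells of 50 Liberian-strain S. mansoni schistosomula, mechanically transformed from cercariae and pre-incubated at least 12 h, received 10 µM compound in Medium 199 with 5% FCS at 37 °C, 5% CO2, with 0.1% DMSO in the comparison wells. Visual scoring at 10× took place at 24, 48 and 72 h on a quarter-point scale from 3 (normal) to 0 (dead), and a plate counted only if its DMSO wells averaged at least 2.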
# 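Wherever phenotypic severity score (0-4) is given: visual microscopic scoring of shape, motility and density changes versus 0.5% DMSO solvent controls, one point per descriptor, degeneracy or death scored 4, mean of duplicate wells.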
SMILES,phenotypic severity score ([1]; 24 h),phenotypic severity score ([1]; 48 h),phenotypic severity score ([1]; 72 h),drug effect ([2]; 24 h),drug effect ([2]; 48 h),drug effect ([2]; 72 h)
O=C(NC1=NCCS1)c1sc2cc(F)ccc2c1Cl,0,0,0,0.0909,0.1,0.0182
COc1ccc2nc(C)cc(OCC(=O)Nc3ccccc3OC)c2c1,0,0,0,0.2,0.278,0.25
CC(C)(C)OC(=O)N1CCC(Cn2nc(-c3cnc4ccccc4c3)c3c(N)ncnc32)CC1,1,4 (active),4 (active),0.405,0.444,0.688 (active)
Clc1ccc(-n2cc(COc3ccnc4ccccc34)nn2)cc1,0,0,0,0.105,0.389,0.312
CC(C)n1ncc2c(C(=O)NCC(c3cccs3)N3CCOCC3)cc(-c3ccccc3)nc21 (stereo not given),2 (active),0,1,0.273,0.5 (active),0.4
c1ccc2c(c1)CN(CC1CC1)CC1(CCN(Cc3c[nH]c4cnccc34)CC1)O2,0,0,0,< 0,0.1,0.211
NC(=O)c1cc(-c2ccsc2)ccc1OCCOc1ccccc1,0,0,0,0.158,0.111,< 0
CC1(C)Cc2c(c(N3CCOCC3)nc3snc(Br)c23)CO1,0,0,0,0.0455,0.1,0.105
Cc1ccc(Oc2ccc(NC(=O)CNc3ccccc3N3CCCC3=O)cc2)cc1,2 (active),2 (active),0,0.2,0.333,0.556 (active)
CCOC(=O)c1cc(-c2csc(Nc3c(C)cc(C)cc3C)n2)on1,1,1,0,0.182,0.3,0.291
CC(C)(C)n1nc(Cc2cccc3ccccc23)c2c(N)ncnc21,0,0,0,0.15,0.222,0.625 (active)
O=C(Nc1ccccc1-c1nc2c(C(=O)O)cccc2o1)c1ccccc1,0,0,0,0.05,0.027,0.0303
CC1=Nc2ccc(Cl)cc2C(O)(c2ccc(C)cc2)N1CCN1CCCCC1 (stereo not given),0,0,0,< 0,0.188,0.375
NCCCC(N)(C(=O)O)C(F)F (stereo not given),0,0,0,0.15,0.135,0.222
COc1ccc(C2=NN(C3CCCCCC3)C(=O)C2(C)C)cc1OCCCCOc1ccc(-c2nn[nH]n2)cc1,1,0,0,0.182,0.2,0.127
COc1cc(NC(C)CCCN)c2ncccc2c1 (stereo not given),0,0,0,< 0,0.135,0.333
N=C(N)Nc1ccc(-c2ccc(-c3ccc(N=C(N)N)c(Cl)c3)o2)cc1Cl,0,0,0,< 0,< 0,0.0625
CCOC(=O)c1noc(N)c1-c1ccccc1,0,0,0,0.05,0.0811,0.0909
Cc1cnc(CCNC(=O)c2cc(-c3ccc(Cl)cc3)cs2)[nH]1,1,1,0,0.136,0.45,0.509 (active)
CCN(CC)C(=O)N1CCN(C)CC1,0,0,0,0.15,0.222,0.375
CCOc1ccc2cc(-c3nn(C(C)(C)C)c(N)c3C(N)=O)cnc2c1,0,0,0,0.2,0.243,0.389
Cc1ncc(-c2ccnc(Nc3ccc(S(C)(=O)=O)cc3)n2)n1C(C)C,0,0,0,0.15,0.135,0.167
CS(=O)(=O)Cc1nc2ccccc2oc1=O,0,0,0,0.182,0.45,0.455

SMILES,phenotypic severity score ([1]; 24 h),phenotypic severity score ([1]; 48 h),phenotypic severity score ([1]; 72 h),drug effect ([2]; 24 h),drug effect ([2]; 48 h),drug effect ([2]; 72 h)
Cc1cc(NC(=O)c2ccc(S(=O)(=O)N(Cc3ccccc3)C(C)C)cc2)no1,1,0,0,0.135,0.444,0.25
Cc1ccc2[nH]c3c(NCCN(C)C)ncnc3c2c1,1,0,1,0.25,0.222,0.333
COc1ccccc1CNC(=O)c1cc(C2CC2)nc2c1cnn2C(C)C,0,0,0,0.2,0.459,0.667 (active)
COc1ccc(Oc2ccc([C@@H](C)N(C)c3ncc4c(N)nc(N)nc4n3)cc2)cc1,4 (active),4 (active),4 (active),0.526 (active),0.5 (active),0.5 (active)
COc1ccc(-c2cnc3ccc(N4CCCC4)nn23)cc1OC,2 (active),4 (active),4 (active),0.784 (active),0.944 (active),1 (active)
CC(C(=O)N1CCCC1)N1CCN(S(=O)(=O)c2ccc(C(C)(C)C)cc2)CC1 (stereo not given),1,0,0,0.05,0.027,0.0909
O=C1[C@@H](Oc2ccccc2)[C@@H](c2ccc(Cl)cc2)N1CCn1cnc2c(NCc3ccccc3)ncnc21,3 (active),4 (active),4 (active),0.136,0.1,0.158
Cc1cnc(N2CCN[C@@H](Cc3ccccc3)C2)nc1Oc1ccc(-n2ccnc2)cc1,4 (active),4 (active),4 (active),0.3,0.556 (active),1 (active)
Cc1noc(C)c1C(=O)N1CCCC(c2[nH]c3c(C)cccc3c2-c2ccncc2)C1 (stereo not given),4 (active),4 (active),4 (active),0.35,0.5 (active),0.778 (active)
COc1ccc(-c2cncc3ccc(C(=O)NCCCn4ccnc4)nc23)cc1,1,0,0,< 0,0.027,0.0303
CCN(CC)S(=O)(=O)c1ccc(C(=O)Nc2cc(C)nn2-c2nc(C)c(C)c(=O)[nH]2)cc1,0,0,0,0.1,< 0,< 0
CS(=O)(=O)N1CCC(Cn2nc(Cc3cccc4ccccc34)c3c(N)ncnc32)CC1,0,0,0,0.1,0.568 (active),0.636 (active)
Nc1ncnc2c1ncn2[C@@H]1O[C@H](COS(=O)(=O)NC(=O)c2ccccc2O)[C@@H](O)[C@H]1O,0,0,0,0.1,0.111,0.125
Cc1nc(-c2ccccn2)nc(NCCc2ccc(S(C)(=O)=O)cc2)c1Cl,0,4 (active),4 (active),0.135,0.167,0.5 (active)
Cc1cccc(-c2nc(Nc3ccncn3)c3sccc3n2)n1,1,3 (active),4 (active),0.405,0.667 (active),0.75 (active)
COc1ccc(N(CCc2cccc(C)n2)C(=O)C2CCCCC2)cc1,0,2 (active),1,0.15,0.2,0.111
Cc1cc(NCC(C)C)c2n[nH]c(-c3ccccc3)c2n1,0,0,0,0.105,0.111,0.0625
N#Cc1nc(-c2ccccc2F)oc1NCCc1ccccc1,0,0,0,0.2,0.111,0.125
O=C(NCc1cc(Cl)cc(Cl)c1)c1c(C(F)(F)F)nc2ccccn12,0,1,0,0.158,0.333,0.312
O=C(NCCN1CCCC1)c1cc(NCCN2CCOCC2)nc2ccc(Cl)cc12,0,0,0,0.15,0.222,0.438
CCc1cc(=O)n(C)c(SC(C)C(=O)Nc2ccc(F)cc2)n1 (stereo not given),0,0,1,0.135,0.111,< 0
Cc1[nH]c2ccccc2c1C(c1cccs1)N1CCN(C)CC1 (stereo not given),3 (active),4 (active),4 (active),1 (active),1 (active),1 (active)

# From the supplement of paper PMC6805474
